Sfp PPTase inh: inhibitors of Bacillus subtilis Sfp phosphopantetheinyl transferase; Q9F4F7; Biochemical Sfp PPTase activity, qHTS; Potency, µM, most hits filed as inhibitors; hit rate 3.5% among 310,000; AID 1490;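 further: the enzyme is Sfp with the accession as filed and its product quenches rhodamine fluorescence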
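Sfp 15 nM + cpd, 15 min RT; start w/ rhodamine-CoA 5 uM, BHQ-2-YbbR 12.5 uM (final); 50 mM Hepes pH 7.6, 10 mM MgCl2, 0.01% NP-40, 0.01% BSA; read 525/598 nm at 0 and 30 min.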
L3MBTL1 block: inhibitors of human L3MBTL1; Potency, µM (series often up to 57.1 µM), hits mostly inhibitors; Q9Y468; AID 485360; hit rate 0.66% among 230,000; AlphaScreen L3MBTL1–H3K9me1 peptide binding; further: nearly all actives have a fitted effect of over 60% in size
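L3MBTL1 (50 nM) pre-complexed 30 min with biotinylated H3(1-15)K9me1 peptide (75 nM), then compounds added for 30 min at room temperature; AlphaScreen streptavidin donor/nickel chelate acceptor beads (10 ug/mL final) read after 30 min dark incubation.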
BAZ2B block: BAZ2B (human) inhibition. Q9UIF8. AlphaScreen BAZ2B-H3K14Ac peptide displacement. Potency, µM (series often up to 114 µM), hits mostly inhibitors. hit rate 4.4% among 360,000. AID 504333; further: nearly all actives have a fitted effect of over 60% in size
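Complex of BAZ2B and biotin-H3K14Ac (50 nM apiece) forms over 30 min at RT, then faces library compounds up to 110 uM for another 30 min; AlphaScreen beads added, 20 min dark incubation, luminescence read.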
G9a block: blocks human histone lysine methyltransferase G9a; hit rate 8.8% among 350,000; Potency, µM (titrated, usually from 102 µM), actives largely listed as inhibitors; AID 504332; G9a H3K9 monomethylation, AlphaScreen, 2 h; further: nearly all actives have a fitted effect of over 75% in size
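AlphaScreen detection with an anti-monomethyl H3K9 antibody quantified product after a 2 h room-temperature reaction containing 500 nM biotinylated H3K9 peptide, 20 µM SAM and 20 nM enzyme, which had been preincubated 15 min with compound.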
JMJD2A Tudor inh: blocks the human JMJD2A Tudor domain; AlphaScreen JMJD2A-Tudor / H3K4me3 peptide binding; Potency, µM (doses to about 114 µM), usual class: inhibitors; hit rate 4.4% among 390,000; further: nearly all actives have a fitted effect of over 50% in size
HP1b binding inh: HP1-beta chromodomain-methylated histone interaction inhibition. AlphaScreen HP1-beta / biotin-H3K9me3 peptide binding. Potency, µM (series often up to 114 µM), usual class: inhibitors. hit rate 0.56% among 390,000; further: nearly all actives have a fitted effect of over 70% in size
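HP1-beta protein (50 nM final) preincubated 30 min at room temperature with biotinylated H3(1-18)K9me3 peptide (50 nM) in PBS pH 7.4, 0.01% Tween-20, then compound added for 30 min. AlphaScreen streptavidin donor/nickel chelate acceptor beads (10 ug/mL final), 30 min dark, luminescence read.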
A number is an active result; – = inactive; ? = inconclusive; · = no result given; ! = not confirmed by another sample; [ ] = dose if it differs, or a comment. Compounds with a hit are over-represented: about 12% of the library has one in this group of screens. The call rests on the fitted dose curve; in most records, active means well fitted curve in the direction sought with a large enough effect; inconclusive means small, poorly fitted or top-dose-only effect, or another doubt; inactive means no such curve, though single readings can be large; an effect the other way counts as inactive or inconclusive.

SMILES | Sfp PPTase inh | L3MBTL1 block | BAZ2B block | G9a block | JMJD2A Tudor inh | HP1b binding inh
CCOC(=O)c1c(NC(=O)c2nn(CC)cc2Br)sc2c1CCCCC2 | 20µM | – | – | ? | – | –
COc1ccccc1C1C=C(c2ccc(F)cc2)Nc2nc(-c3ccc(Cl)cc3)nn21 (stereo unspecified) | · | · | – | ? | ? | –
Cn1cc(S(=O)(=O)Nc2cccc3ccccc23)c(=O)n(C)c1=O | – | · | – | – | – | –
O=C(NCc1ccccn1)C1(C(F)(F)F)C/C(=C\CCO)CCCO1 (stereo unspecified) | – | · | · | · | 28.2µM! | –
CC1(C)CC(=O)c2sc(NC(=O)c3ccc4ncsc4c3)nc2C1 | 50µM | – | – | ? | – | –
O=C(c1ccc2c(c1)OCO2)n1nnc2ccccc21 | – | – | – | 44.7µM | · | ·
COc1ccc(NC(=O)CCCC(=O)O)cc1Cl | – | – | – | – | – | –
Cc1noc(C)c1-c1ccc2ncnc(NCc3ccccc3Cl)c2c1 | – | · | · | · | – | ·
CCN(CCCCOC(=O)c1ccc(OC)c(OC)c1)[C@@H](C)Cc1ccc(OC)cc1 | – | · | · | –[21.5 µM] | · | ·
COc1cc(/C=N/NC(=O)c2ccc(CSc3nncn3C)cc2)ccc1OCC(=O)N1CC(C)OC(C)C1 (stereo unspecified) | – | – | – | – | – | –
O=C(NC(=S)N(Cc1ccccc1)c1ccccn1)C1CCCCC1 | – | – | – | 28.2µM | – | –
COC(=O)c1cc(C(=O)Nc2nnc(CC(C)C)s2)cc([N+](=O)[O-])c1 | – | – | – | – | – | –
S=c1nc[nH]c2c1[nH]c1ccc(Cl)cc12 | – | · | – | 1.4µM | 4.5µM | –
COc1cc(/C=N/NC(=O)CCc2ccccc2)ccc1O | – | – | – | –[12.7 µM] | – | –
CCNC(=S)N1CCNC(=O)C1CC(=O)OC (stereo unspecified) | 79.4µM | – | – | – | – | –
C/C(=N\N1C(=O)CSC1=S)c1ccc(Br)cc1 | ? | – | ? | 39.8µM | – | –
O=C(O)c1cc(N2CCCC2)ccn1 | · | · | · | · | 3.16µM | –
CC(=O)c1ccc(NC(=O)CC2Oc3ccc(C)cc3NC2=O)cc1 (stereo unspecified) | · | · | – | – | – | –
COC(=O)c1cc(OC)c(=O)c2c(OC)c(OC)ccc2c1 | – | · | · | –[2.33 µM] | · | ·
O=C(CC1(O)C(=O)N(CCc2ccccc2)c2ccc(Br)cc21)c1ccccc1 (stereo unspecified) | · | · | – | – | – | –
CCOc1ccc(/C=C(\C#N)C(=O)Nc2ccccn2)cc1 | – | – | – | – | – | –
CCOC(=O)c1ccc(N2C(=O)c3n[nH]c(-c4ccco4)c3C2c2cccc([N+](=O)[O-])c2)cc1 (stereo unspecified) | – | – | 11µM | ? | ? | ?
CCOc1ccc(NC(=O)CN(C)C(=O)c2ccc(N3CCCC3)c([N+](=O)[O-])c2)cc1OCC | · | – | ? | –[2.33 µM] | – | –
CC(C)C1Nc2ccc(C(=O)NCc3ccco3)cc2NC1=O (stereo unspecified) | – | · | – | 79µM | – | –
CN(C)CCCN1c2ccc([N+](=O)[O-])cc2CCc2cc([N+](=O)[O-])ccc21 | · | · | · | · | 18µM | ?
SMILES | Sfp PPTase inh | L3MBTL1 block | BAZ2B block | G9a block | JMJD2A Tudor inh | HP1b binding inh
Cc1ccc(/C=c2\sc3nc(-c4cccs4)nn3c2=O)o1 | – | ? | – | 18µM | ? | –
CC(C)NC(=O)NC(=O)CN1c2cccc3cccc(c23)S1(=O)=O | – | · | – | 32µM | – | –
COCCSc1nnc(NC(=O)CSCc2ccccc2)s1 | – | – | – | 14.1µM | – | –
CCCn1c(=O)c2[nH]c(-c3ccc(OCC(=O)Nc4ccc(C(C)=O)cc4)cc3)nc2n(CCC)c1=O | – | · | · | · | · | ·
COc1ccc(-c2ccc3c(c2)C2CC3CCN2)cc1 (stereo unspecified) | · | · | · | · | – | –
Cc1c(NC(=O)c2cc(-n3cnnc3)ccc2Cl)cccc1-c1nc2ccccc2o1 | – | – | – | 2.51µM | – | –
COC(=O)c1ccc(NS(=O)(=O)c2ccc(Cl)cc2)o1 | – | · | ? | 50µM | –[11.4 µM] | –
CCOC(=O)c1cc(-c2ccc(C)cc2)n(CCC(=O)NCCN(C)C)c1C | – | – | 50µM | ? | ? | –
O=S(=O)(c1cccs1)N1CCC2(CC1)OCCN2S(=O)(=O)c1ccccc1 | · | – | – | –[0.501 µM] | – | –
COc1ccc(/C=C(/NC(=O)c2ccccc2OC)C(=O)Nc2ccc(C(=O)O)cc2)cc1 | – | · | ? | ? | – | –
O=[N+]([O-])c1nn(-c2ccc(Cl)cc2)n(O)c1=NCc1ccccc1 | – | · | ? | ? | ? | –
COCCNc1nnc(SCC(=O)Nc2sc3c(c2C(=O)c2ccccc2)CCCC3)s1 | ? | – | ? | 44.7µM | ? | ?

Screening results (PubChem)
